Growth data for 15 compounds are collected here from PubChem BioAssay (NCI).

Molecules are shown by their SMILES. “And” between values parts separate entries of the source, which are not always exact repeats. Identical values can stand only once. About 83,000 compounds went through this panel and 20% of them were active in at least one assay; those are over-represented in the sample as a whole.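 Testing used 96-well plates and a 48-hour single-concentration exposure. Example: -40 means 40% of the starting cells died.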 Unmarked numbers belong to inactive results. The source made the active and inactive calls. How the source made its calls: active means growth percent below 10; inactive means the rest.

The test concerns HL-60(TB) leukemia. Kind of test: NCI-60 one-dose screen, 48 h (100 = growth as untreated, 0 = no growth, -100 = all killed). The note with it: 10 µM unless noted.
Regarding `Clc1cccc(-c2cc(-c3ccc4c(c3)OCCO4)[nH]n2)c1`, the growth was 15.2% [25 µM].
With `CCN(CC)CCCNc1ccnc2cc3ccccc3cc12` the figure was 83.7%; with `O=Cc1c(O)c2ccccc2[nH]c1=O`, 126%; with `CCOC(=O)c1c[nH]c2cc(OCC3CC3)c(OCC3CC3)cc2c1=O`, 104%.
With `Cc1ccc(C(=O)NN)cc1` the figure was 124%.
The value for `Clc1ccc(Nc2nnc(COc3ccccc3)c3ccccc23)cc1` was -15.7% (active); that for `COc1cnc2c(c1)C(=O)c1c-2n(CCCN2CCNCC2)c(=O)c2cc(F)ccc12` was -25% (active); that for `CC[C@@H]1NC(=O)[C@@H]2CCCCN2C(=O)[C@@H]2CCCN2C(=O)[C@@H](NC(=O)[C@H](Cc2cc(F)cc(F)c2)NC(=O)Nc2ccc(C3CC3)cc2F)[C@H](C)OC(=O)[C@@H]2C[C@@H](C)CN2C1=O` was 5.69% (active).
Turning to `C/C(=C\c1ccccc1)c1ccccn1`, the growth is 70.9%.
The value for `COc1ccc(NC(=O)c2cccc(-c3cc(=O)c4c(O)c(OC)c(OC)cc4o3)c2)cc1` was 130%.
With `CNNc1ncnc2c1cnn2-c1ccc(S(N)(=O)=O)cc1` the figure was 83.5%.
With `OCCN1CCN(CCCN2c3ccccc3Sc3ccc(Cl)cc32)CC1` the figure was 85.8% and 73.9%.
Take `COc1ccc(/C=C/C(=O)c2c(C)nc3ccccc3c2/C=C/c2ccccc2)c(OC)c1`: the growth was 66.7%.
With `O=C(/C=C/c1cccs1)c1ccc(Cl)nc1` the figure was 100%.
With `O=C(C=P(c1ccccc1)(c1ccccc1)c1ccccc1)c1ccc(Br)cc1` the figure was 8.84% (active).
